Test results published in PubChem BioAssay (NCATS).
Inconclusive results are not listed. Entries that show only a call come without a potency. Active and inactive are the calls of the source. The call rests on the fitted dose curve; in most records, active means well fitted cell-killing curve with a large enough effect; inconclusive means small, poorly fitted or top-dose-only effect, or effect the other way; inactive means flat fitted curve, though single readings scatter. Where a SMILES comes first, the peptide text is derived from it. The star is where a group is joined. Hexanoyl = CCCCCC(=O)*

These compounds were tested on OV90 (assay: Primary qHTS to identify gynecologic anti-cancer compounds using libraries of approved drugs and bioactive compounds (AID 1345084; further: nearly all actives have a fitted effect of over 55% in size)). Settings: Gynecologic cancer cell panel viability, ATPlite luminescence, 48 h; series mostly up to 57.5 µM.
How it was run: (§1)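 Five-point cytotoxicity, 48 h drug exposure at 37 C, 5% CO2, on cells seeded 16 h beforehand. ATP content read by ATPlite luminescence.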

| Compound | activity change, negative = cytotoxicity | Potency |
| --- | --- | --- |
| CC1(C)CC[C@]2(C(=O)O)CC[C@]3(C)C(=CCC4[C@@]5(C)CC[C@H](O[C@@H]6O[C@H](C(=O)O)[C@@H](O)[C@H](O[C@@H]7O[C@H](CO)[C@H](O)[C@H](O)[C@H]7O)[C@H]6O[C@@H]6O[C@H](CO)[C@@H](O)[C@H](O)[C@H]6O)C(C)(C)C5CC[C@]43C)[C@@H]2C1 (stereo partly specified) | 8.65% [at 6.55 µM] (inactive) | – |
| C[C@H]1[C@@H](O)[C@H](O)C2[C@]3(C)C([C@@H](O)[C@H]4OC(=O)[C@@H]1[C@@]24C)[C@](C)(O)C=C[C@H]3O[C@@H]1O[C@H](CO)[C@@H](O)[C@H](O)[C@H]1O (stereo partly specified) | – | inactive |
| CCCCNc1nc(N)c2[nH]c(=O)n(Cc3ccc(OCCN(C)C)nc3)c2n1 | – | inactive |
| CSCC1OC(n2cnc3c(N)ncnc32)C(O)C1O (stereo unspecified) | – | inactive |
| C[C@]1(O)CC[C@@H]2C(C(=O)O)=CO[C@@H](O[C@@H]3O[C@H](CO)[C@@H](O)[C@H](O)[C@H]3O)[C@@H]21 | – | inactive |
| C[C@@H]1C[C@H]2OC(=O)[C@@]3(C)CCC[C@](C)(C23)[C@@]1(O)CCC1=CC(=O)OC1O (stereo partly specified) | – | inactive |
| NC(=O)NCCCC(NC(=O)Cc1ccccc1)C(=O)O (stereo unspecified) | – | inactive |

What follows are compounds tested on PA-1 in the same assay as above. Settings: Gynecologic cancer cell panel viability, ATPlite luminescence, 48 h; series mostly up to 57.5 µM.
How it was run: as §1

| Compound | Potency | activity change, negative = cytotoxicity |
| --- | --- | --- |
| COc1cc(O)c2c(c1)C1(OC2=O)C(C)=CC(=O)C1O (stereo unspecified) | inactive | – |
| CC1CCC2(NC1)OC1C(O)C3C4CCC5CC(O[C@@H]6O[C@H](CO)[C@@H](O)[C@H](O)[C@H]6O[C@@H]6O[C@@H](C)[C@H](O)[C@@H](O)[C@H]6O)CCC5(C)C4CCC3(C)C1C2C (stereo partly specified) | inactive | – |
| Cc1c(C)c(NCC(=O)N(C)C2CCN(Cc3ccc(C(N)=O)cc3)CC2)c(C)c(C)c1N | inactive | – |
| CC1(C(=O)O)CCCC2(C)C3CCC4CC3(CCC12)CC4(O)CO (stereo unspecified) | inactive | – |
| CCCN(CCN1CCN(c2ccccc2OC)CC1)C1CCc2ncsc2C1 (stereo unspecified) | inactive | – |
| CC/C=C\CC1C(CC(=O)O)CCC1OC1OC(CO)C(O)C(O)C1O (stereo unspecified) | inactive | – |
| CCN1CCN(C(=O)N[C@@H](C(=O)N[C@@H]2C(=O)N3[C@@H]2SC(C)(C)[C@@H]3C(=O)O)c2ccccc2)C(=O)C1=O | inactive | – |
| H-DPPDPDRFYGMM-NH2 | inactive | – |
| C/C=C(\C)C1C(C)=CC2CCC(OS(=O)(=O)O)C(C)C2C1/C=C/C=C/C(=O)O (stereo unspecified) | inactive | – |
| CC(=O)NC(Cc1c[nH]c2ccccc(=O)c12)C(=O)O (stereo unspecified) | inactive | – |
| O=C(Cn1c2ccccc2c2nc3n(c(=O)c21)CCS3)N1CCCC1 | inactive | – |
| Nc1nc2c(nc(Sc3ccc(Cl)cc3)n2[C@@H]2O[C@@H]3COP(=O)(O)O[C@H]3[C@H]2O)c(=O)[nH]1 | inactive | – |
| C/C=C/C=C/C=C/C(=O)O[C@@H]1C=C(CO)[C@](O)(CO)[C@@]2(C)CCCC(C)(C)[C@H]12 | inactive | – |
| CCOc1ccc(-c2cc(NC(=O)c3c(F)cccc3F)c(C(=O)O)s2)cc1 | inactive | – |
| Cc1ccccc1NC(=O)Nc1ccc(CN2C(=O)N([C@@H](CC(C)C)C(=O)N[C@@H](CC(=O)O)c3ccccc3)C(=O)C2(C)C)cc1 | inactive | – |
| CC1=C[C@H](O)[C@H]2C(C)(C)CCC[C@]2(C)[C@@]1(O)CO | inactive | – |
| CC(=O)OC1(C)CC(O)C2(O)C=COC(OC3OC(CO)C(O)C(O)C3O)C12 (stereo unspecified) | inactive | – |
| CCC(C)C1NC(=O)C2C(C)CCN2C(=O)C(CC(O)CO)OC(=O)CCNC(=O)C(C)N(C)C(=O)C(C(C)C)N(C)C1=O (stereo unspecified) | inactive | – |
| CCCCCC(=O)N1CCC[C@H]1C(=O)N[C@@H](Cc1ccc(O)cc1)C(=O)OC (Hexanoyl-Pro-Tyr-OMe) | inactive | – |
| COc1ccc(C(=O)NCc2cc(C(C)C)no2)cc1OC1CCN(C)CC1 | inactive | – |

| Compound | Potency | activity change, negative = cytotoxicity |
| --- | --- | --- |
| Cc1nc2ccccc2c(-c2ccc3c4c(ccnc24)CCO3)c1[C@H](OC(C)(C)C)C(=O)O | inactive | – |
| O=C(O)Cn1nnc(-c2ccc(CN(CCCCOc3ccc(CN4CCCC4)cc3)CCc3ccccc3)cc2)n1 | inactive | – |
| COc1cc(Nc2ccc([N+](=O)[O-])cc2C(=O)O)cc2ccccc12 | inactive | – |
| Nc1c(-c2ccccc2)nc(Cl)c2c(O)n[nH]c(=O)c12 | inactive | – |
| O=C(O)c1cccc(CN2C(=O)/C(=C(\c3ccccc3)c3ccc(Cl)cc3)c3ccccc32)c1 | inactive | – |
| Cc1cc(O[C@@H]2O[C@H](COC(=O)CC(=O)O)[C@@H](O)[C@H](O)[C@H]2O)c(C(C)C)cc1O | inactive | – |
| CC1(C)C[C@H]2C=C(C=O)[C@]3(C(=O)O)C[C@]3(C)[C@H]2C1 | inactive | – |
| COc1c(-c2ccc(O)cc2)cc(OC)c2c1oc1cc(O)c(OC3OC(CO)C(O)C3O)cc12 (stereo unspecified) | inactive | – |
| CC1OC(O[C@@H]2[C@H](O)[C@@H](OC3OC(CO)C(O)C(O)C3O)[C@H](OC(=O)[C@]34CCC(C)(C)C[C@H]3C3=CCC5[C@@]6(C)CC[C@H](O[C@@H]7O[C@H](C(=O)O)[C@@H](O)[C@H](O[C@@H]8OC[C@@H](O)[C@H](O)[C@H]8O)[C@H]7O[C@@H]7O[C@H](CO)[C@H](O)[C@H](O)[C@H]7O)[C@@](C)(C=O)C6CC[C@@]5(C)[C@]3(C)C[C@H]4O)O[C@@H]2C)C(O)C(O)C1OC1OCC(O)C(O)C1O (stereo partly specified) | – | 8.3% [at 6.55 µM] (inactive) |
| O=c1[nH]ccc2nc(-c3ccc(CN4CCC(c5nc(-c6ccccn6)n[nH]5)CC4)cc3)c(-c3ccccc3)cc12 | inactive | – |
| O=C1C[C@@]2(C(=O)N1)C(=O)N(Cc1ccc(Br)cc1F)C(=O)c1cccn12 | inactive | – |
| C/C=C(\C)C(=O)OC[C@H]1O[C@H](O[C@H]2O[C@H](CO)[C@@H](O)[C@H](O)[C@H]2O[C@@H]2O[C@H](CO)[C@@H](O)[C@H](O)[C@H]2O)[C@H](O[C@@H]2O[C@H](CO)[C@@H](O)[C@H](O)[C@H]2O)[C@@H](O)[C@@H]1O | inactive | – |
| CC1(C)CC[C@]2(C(=O)O)CC[C@]3(C)C(=CCC4[C@@]5(C)CC[C@H](O[C@@H]6O[C@H](C(=O)O)[C@@H](O)[C@H](O[C@@H]7O[C@H](CO)[C@H](O)[C@H](O)[C@H]7O)[C@H]6O[C@@H]6O[C@H](CO)[C@@H](O)[C@H](O)[C@H]6O)C(C)(C)C5CC[C@]43C)[C@@H]2C1 (stereo partly specified) | – | 2.41% [at 6.55 µM] (inactive) |
| C[C@H]1[C@@H](O)[C@H](O)C2[C@]3(C)C([C@@H](O)[C@H]4OC(=O)[C@@H]1[C@@]24C)[C@](C)(O)C=C[C@H]3O[C@@H]1O[C@H](CO)[C@@H](O)[C@H](O)[C@H]1O (stereo partly specified) | inactive | – |
| CCCCNc1nc(N)c2[nH]c(=O)n(Cc3ccc(OCCN(C)C)nc3)c2n1 | inactive | – |
| CSCC1OC(n2cnc3c(N)ncnc32)C(O)C1O (stereo unspecified) | inactive | – |
| C[C@]1(O)CC[C@@H]2C(C(=O)O)=CO[C@@H](O[C@@H]3O[C@H](CO)[C@@H](O)[C@H](O)[C@H]3O)[C@@H]21 | inactive | – |
| C[C@@H]1C[C@H]2OC(=O)[C@@]3(C)CCC[C@](C)(C23)[C@@]1(O)CCC1=CC(=O)OC1O (stereo partly specified) | inactive | – |
| NC(=O)NCCCC(NC(=O)Cc1ccccc1)C(=O)O (stereo unspecified) | inactive | – |
